Reference: ChEMBL document CHEMBL1961873, “Compounds: GSK PKIS; Assays: Nanosyn kinase panel” (2012)

Tests used:
[1] = biological target: T1, 3-phosphoinositide-dependent protein kinase 1 (Homo sapiens) (UniProt O15530); settings: at 0.1 µM;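 note: values are mean inhibition of PDK1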
T1 sequence (whole entry): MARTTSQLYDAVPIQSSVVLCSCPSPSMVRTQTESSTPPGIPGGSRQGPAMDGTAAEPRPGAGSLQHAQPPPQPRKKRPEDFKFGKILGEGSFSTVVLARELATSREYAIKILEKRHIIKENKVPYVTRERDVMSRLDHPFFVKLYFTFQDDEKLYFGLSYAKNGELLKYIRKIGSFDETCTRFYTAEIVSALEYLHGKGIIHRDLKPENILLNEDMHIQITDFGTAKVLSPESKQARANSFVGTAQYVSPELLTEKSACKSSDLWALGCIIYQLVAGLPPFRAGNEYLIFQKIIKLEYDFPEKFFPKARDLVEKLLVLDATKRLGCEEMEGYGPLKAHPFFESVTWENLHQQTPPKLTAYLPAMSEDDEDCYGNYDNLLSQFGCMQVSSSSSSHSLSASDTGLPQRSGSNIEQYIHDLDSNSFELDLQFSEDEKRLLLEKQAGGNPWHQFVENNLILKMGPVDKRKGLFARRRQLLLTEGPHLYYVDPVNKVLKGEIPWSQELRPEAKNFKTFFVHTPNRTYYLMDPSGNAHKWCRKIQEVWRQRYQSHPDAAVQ

[2] = biological target: cAMP-dependent protein kinase catalytic subunit alpha (Homo sapiens) (UniProt P17612); settings: at 0.1 µM
[3] = biological target: cAMP-dependent protein kinase catalytic subunit alpha (Homo sapiens) (UniProt P17612); settings: at 1 µM
[4] = biological target: Protein kinase C alpha type (Homo sapiens) (UniProt P17252); settings: at 0.1 µM
[5] = biological target: Protein kinase C alpha type (Homo sapiens) (UniProt P17252); settings: at 1 µM
[6] = biological target: Protein kinase C beta type (Homo sapiens) (UniProt P05771); settings: at 0.1 µM
Chain of Protein kinase C beta type (Homo sapiens) (P05771 2-671 limits assumed): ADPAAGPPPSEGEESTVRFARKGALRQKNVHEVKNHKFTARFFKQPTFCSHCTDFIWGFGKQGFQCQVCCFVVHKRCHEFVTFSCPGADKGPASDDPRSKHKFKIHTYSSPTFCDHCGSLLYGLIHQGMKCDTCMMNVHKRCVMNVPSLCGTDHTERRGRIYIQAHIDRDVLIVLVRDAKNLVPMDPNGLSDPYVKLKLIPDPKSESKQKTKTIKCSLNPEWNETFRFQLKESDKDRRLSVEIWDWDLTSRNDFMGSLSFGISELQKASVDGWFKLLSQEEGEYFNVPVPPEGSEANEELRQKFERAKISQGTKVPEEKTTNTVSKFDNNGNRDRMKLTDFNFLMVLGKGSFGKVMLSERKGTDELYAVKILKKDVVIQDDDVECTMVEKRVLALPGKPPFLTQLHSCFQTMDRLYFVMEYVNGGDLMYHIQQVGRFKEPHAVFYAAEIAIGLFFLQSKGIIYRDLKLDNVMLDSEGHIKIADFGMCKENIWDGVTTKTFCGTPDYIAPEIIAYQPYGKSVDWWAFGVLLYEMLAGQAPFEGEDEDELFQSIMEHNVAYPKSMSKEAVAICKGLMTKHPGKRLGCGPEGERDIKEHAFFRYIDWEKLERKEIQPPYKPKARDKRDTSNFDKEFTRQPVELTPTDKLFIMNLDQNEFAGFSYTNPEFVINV

[7] = biological target: Protein kinase C beta type (Homo sapiens) (UniProt P05771); settings: at 1 µM
[8] = biological target: Protein kinase C eta type (Homo sapiens) (UniProt P24723); settings: at 0.1 µM
Chain of Protein kinase C eta type (Homo sapiens) (P24723 whole entry): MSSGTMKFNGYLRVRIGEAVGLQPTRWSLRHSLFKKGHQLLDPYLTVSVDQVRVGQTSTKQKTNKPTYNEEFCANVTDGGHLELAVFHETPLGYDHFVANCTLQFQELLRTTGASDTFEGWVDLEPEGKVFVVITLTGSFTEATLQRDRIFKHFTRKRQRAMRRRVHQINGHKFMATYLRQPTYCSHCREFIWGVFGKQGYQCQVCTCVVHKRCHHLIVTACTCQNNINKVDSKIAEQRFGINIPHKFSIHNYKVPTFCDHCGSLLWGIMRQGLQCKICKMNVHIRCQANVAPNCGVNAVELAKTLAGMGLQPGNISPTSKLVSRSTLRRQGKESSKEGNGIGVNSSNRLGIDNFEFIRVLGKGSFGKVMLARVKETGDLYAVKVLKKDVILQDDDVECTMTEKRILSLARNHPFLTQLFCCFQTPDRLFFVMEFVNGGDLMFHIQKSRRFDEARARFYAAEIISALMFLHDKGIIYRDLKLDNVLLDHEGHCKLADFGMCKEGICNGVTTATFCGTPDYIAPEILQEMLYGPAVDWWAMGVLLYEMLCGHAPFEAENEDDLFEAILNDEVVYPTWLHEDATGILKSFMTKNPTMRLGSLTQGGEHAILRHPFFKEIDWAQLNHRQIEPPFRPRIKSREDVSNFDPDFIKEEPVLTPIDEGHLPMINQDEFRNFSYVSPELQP

[9] = biological target: Protein kinase C eta type (Homo sapiens) (UniProt P24723); settings: at 1 µM
[10] = biological target: Protein kinase C gamma type (Homo sapiens) (UniProt P05129); settings: at 0.1 µM
[11] = biological target: Protein kinase C gamma type (Homo sapiens) (UniProt P05129); settings: at 1 µM
[12] = biological target: T2, Protein kinase C iota type (Homo sapiens) (UniProt P41743); settings: at 0.1 µM
T2 sequence (whole entry): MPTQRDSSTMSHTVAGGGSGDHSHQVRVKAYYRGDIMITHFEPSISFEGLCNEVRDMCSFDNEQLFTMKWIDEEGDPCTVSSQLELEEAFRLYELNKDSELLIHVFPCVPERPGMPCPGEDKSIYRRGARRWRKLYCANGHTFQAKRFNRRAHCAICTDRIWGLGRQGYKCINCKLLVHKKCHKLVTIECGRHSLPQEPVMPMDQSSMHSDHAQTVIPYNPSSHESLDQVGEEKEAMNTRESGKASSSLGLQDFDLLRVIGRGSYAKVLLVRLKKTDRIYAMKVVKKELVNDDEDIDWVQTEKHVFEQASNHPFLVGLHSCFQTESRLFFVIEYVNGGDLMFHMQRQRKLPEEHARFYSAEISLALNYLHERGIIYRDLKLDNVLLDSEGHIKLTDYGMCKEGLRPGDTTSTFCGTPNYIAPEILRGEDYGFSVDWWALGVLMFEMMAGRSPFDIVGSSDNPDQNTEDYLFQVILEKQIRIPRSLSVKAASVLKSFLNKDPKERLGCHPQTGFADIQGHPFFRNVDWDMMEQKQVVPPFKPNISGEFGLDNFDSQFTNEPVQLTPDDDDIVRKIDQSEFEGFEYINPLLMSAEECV

[13] = biological target: T2, Protein kinase C iota type (Homo sapiens); settings: at 1 µM
[14] = biological target: Protein kinase C theta type (Homo sapiens) (UniProt Q04759); settings: at 0.1 µM
Chain of Protein kinase C theta type (Homo sapiens) (Q04759 whole entry, looked up): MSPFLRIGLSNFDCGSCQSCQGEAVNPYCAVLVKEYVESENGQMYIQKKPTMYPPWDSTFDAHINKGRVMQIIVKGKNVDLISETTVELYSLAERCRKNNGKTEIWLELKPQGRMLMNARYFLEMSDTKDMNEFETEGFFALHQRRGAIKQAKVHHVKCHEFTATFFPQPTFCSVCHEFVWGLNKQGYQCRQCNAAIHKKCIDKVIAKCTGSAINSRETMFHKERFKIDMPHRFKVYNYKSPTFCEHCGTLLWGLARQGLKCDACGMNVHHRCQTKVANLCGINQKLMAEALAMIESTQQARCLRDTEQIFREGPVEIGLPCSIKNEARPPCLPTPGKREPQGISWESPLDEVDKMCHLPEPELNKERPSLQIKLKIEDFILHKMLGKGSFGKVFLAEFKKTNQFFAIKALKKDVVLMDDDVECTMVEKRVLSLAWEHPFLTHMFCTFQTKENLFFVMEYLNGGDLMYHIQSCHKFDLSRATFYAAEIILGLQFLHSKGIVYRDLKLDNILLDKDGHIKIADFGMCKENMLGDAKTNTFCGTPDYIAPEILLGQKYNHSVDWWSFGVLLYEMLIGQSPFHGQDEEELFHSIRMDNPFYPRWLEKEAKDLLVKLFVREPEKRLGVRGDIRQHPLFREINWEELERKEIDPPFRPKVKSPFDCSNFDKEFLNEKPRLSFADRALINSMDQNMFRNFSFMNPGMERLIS

[15] = biological target: Protein kinase C theta type (Homo sapiens) (UniProt Q04759); settings: at 1 µM
[16] = biological target: Protein kinase C beta type (Homo sapiens) (UniProt P05771); settings: at 0.1 µM; remark: listed apart in the source
[17] = biological target: Protein kinase C beta type (Homo sapiens) (UniProt P05771); settings: at 1 µM; remark: listed apart in the source
[18] = biological target: T3, Serine/threonine-protein kinase D1 (Homo sapiens) (UniProt Q15139); settings: at 0.1 µM
T3 sequence (whole entry): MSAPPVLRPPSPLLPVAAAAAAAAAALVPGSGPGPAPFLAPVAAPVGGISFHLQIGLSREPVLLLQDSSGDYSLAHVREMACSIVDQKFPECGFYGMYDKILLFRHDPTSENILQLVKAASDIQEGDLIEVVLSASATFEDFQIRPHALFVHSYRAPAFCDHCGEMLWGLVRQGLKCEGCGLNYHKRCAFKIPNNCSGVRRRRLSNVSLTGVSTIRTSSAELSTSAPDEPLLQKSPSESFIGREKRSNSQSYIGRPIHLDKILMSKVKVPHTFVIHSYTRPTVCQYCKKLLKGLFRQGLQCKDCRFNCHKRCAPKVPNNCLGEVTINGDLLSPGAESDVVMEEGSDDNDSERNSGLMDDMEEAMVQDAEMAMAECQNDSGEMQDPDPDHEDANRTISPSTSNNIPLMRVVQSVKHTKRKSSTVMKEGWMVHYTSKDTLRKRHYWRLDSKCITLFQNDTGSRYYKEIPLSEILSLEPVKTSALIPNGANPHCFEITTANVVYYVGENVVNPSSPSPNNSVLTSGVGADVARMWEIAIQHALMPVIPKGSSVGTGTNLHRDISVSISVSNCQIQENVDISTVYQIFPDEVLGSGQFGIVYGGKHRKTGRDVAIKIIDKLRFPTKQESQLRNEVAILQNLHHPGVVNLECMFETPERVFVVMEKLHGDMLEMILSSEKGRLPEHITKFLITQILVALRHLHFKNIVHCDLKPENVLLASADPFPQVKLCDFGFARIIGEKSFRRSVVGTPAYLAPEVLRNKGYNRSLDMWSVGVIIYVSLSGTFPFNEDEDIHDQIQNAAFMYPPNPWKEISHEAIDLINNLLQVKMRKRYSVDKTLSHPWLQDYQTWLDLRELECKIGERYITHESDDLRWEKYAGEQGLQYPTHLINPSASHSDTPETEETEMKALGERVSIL

[19] = biological target: T3, Serine/threonine-protein kinase D1 (Homo sapiens); settings: at 1 µM
[20] = biological target: T4, Serine/threonine-protein kinase D2 (Homo sapiens) (UniProt Q9BZL6); settings: at 0.1 µM;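 note: reported percent inhibition values are means, part of the GSK PKIS kinase panel screen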
T4 sequence (whole entry): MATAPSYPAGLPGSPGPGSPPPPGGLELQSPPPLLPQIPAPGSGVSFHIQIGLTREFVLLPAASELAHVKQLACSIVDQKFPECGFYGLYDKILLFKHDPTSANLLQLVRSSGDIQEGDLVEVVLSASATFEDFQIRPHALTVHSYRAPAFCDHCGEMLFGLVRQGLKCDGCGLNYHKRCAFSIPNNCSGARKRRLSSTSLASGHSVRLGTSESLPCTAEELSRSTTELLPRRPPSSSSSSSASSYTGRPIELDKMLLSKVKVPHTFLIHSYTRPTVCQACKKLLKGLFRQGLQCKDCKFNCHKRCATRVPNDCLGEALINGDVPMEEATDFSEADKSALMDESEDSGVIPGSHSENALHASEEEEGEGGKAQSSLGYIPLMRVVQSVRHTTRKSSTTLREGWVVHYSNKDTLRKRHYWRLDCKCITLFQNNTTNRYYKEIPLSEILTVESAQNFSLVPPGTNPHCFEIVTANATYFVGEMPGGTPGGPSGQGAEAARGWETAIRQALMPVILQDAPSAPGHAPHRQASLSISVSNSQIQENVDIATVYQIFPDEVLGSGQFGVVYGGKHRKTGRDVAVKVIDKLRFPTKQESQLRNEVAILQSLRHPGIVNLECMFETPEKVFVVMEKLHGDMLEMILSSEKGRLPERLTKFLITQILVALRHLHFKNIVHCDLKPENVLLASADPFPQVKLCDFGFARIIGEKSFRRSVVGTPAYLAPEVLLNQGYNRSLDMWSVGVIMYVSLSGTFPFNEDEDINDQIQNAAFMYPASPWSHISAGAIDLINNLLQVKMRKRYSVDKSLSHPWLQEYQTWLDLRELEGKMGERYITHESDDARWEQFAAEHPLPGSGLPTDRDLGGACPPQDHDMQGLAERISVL

Row | SMILES | inhibition [1] | inhibition [2] | inhibition [3] | inhibition [4] | inhibition [5] | inhibition [6] | inhibition [7] | inhibition [8] | inhibition [9] | inhibition [10] | inhibition [11] | inhibition [12] | inhibition [13] | inhibition [14] | inhibition [15] | inhibition [16] | inhibition [17] | inhibition [18] | inhibition [19] | inhibition [20]
1 | CS(=O)(=O)CCNCc1ccc(-c2ccc3ncnc(Nc4ccc(OCc5cccc(F)c5)c(C(F)(F)F)c4)c3c2)o1 | 2.02% | 1.79% | 2.53% | 1.25% | 1.29% | 0.59% | 1.62% | 4.51% | 4.84% | 1.87% | 4.01% | 2.77% | 0.63% | 2.4% | 2.71% | 1.67% | 2.44% | 4.99% | 3.72% | 4.63%
2 | Fc1cccc(COc2ccc(Nc3ncnc4cc(-c5ccc[nH]5)sc34)cc2Cl)c1 | 1.86% | -2.47% | -0.52% | -3.29% | -1.9% | 1.37% | 0.9% | 2.87% | 4.5% | 3.21% | 2.69% | 1.76% | 1.59% | 0.25% | 2.17% | 0.99% | 2.94% | -0.95% | -1.14% | -0.92%
3 | COc1cc(C)c(NC(=O)CN(C)C)cc1Nc1nc(Nc2cccc(F)c2C(N)=O)c2cc[nH]c2n1 | 2.96% | 1.08% | -0.43% | 1.34% | 5.42% | -0.18% | -0.1% | 1.08% | 1.46% | 3.92% | 8.9% | -0.31% | 1.29% | 0.13% | 0.13% | 0.38% | 0.55% | 2.21% | 18.1% | 3.43%
4 | Nc1nc(-c2ccccn2)c(-c2ccc3ncccc3n2)s1 | 1.75% | 1.32% | 1.89% | 1.07% | 1.65% | 0.07% | 1.26% | 5.03% | 2.77% | 1.52% | 4.9% | 2.73% | 1.17% | 2.24% | 3.34% | -0.19% | 0.88% | 2.38% | 4.64% | 2.92%
5 | CCN1CCC(CC(=O)Nc2n[nH]c3nc(-c4cccs4)c(Br)cc23)CC1 | -2.02% | -1.4% | 1.75% | -0.16% | 0.74% | 2.07% | 1.35% | -3.78% | 0.16% | -1.57% | 1.17% | -1.06% | -1% | -1.26% | -0.68% | -1.4% | 2.84% | -1.83% | -1.4% | -2.1%
6 | COc1ccc2cc(-c3c(-c4ccncc4)nc(-c4ccc([S+](C)[O-])cc4)n3C)ccc2c1 (stereo not given) | 0.4% | 1.97% | 9.5% | 0.25% | 0.94% | 0.88% | 7.1% | 2.61% | -1.46% | 1.09% | 0.94% | 0.48% | 2.02% | 1.01% | 0.27% | 0.67% | 3.79% | 2.99% | 5.01% | 3.94%
7 | CCn1c(-c2nonc2N)nc2c(C#CC(C)(C)O)nc(CN3CCCC3)cc21 | 0.46% | 8.62% | 44.9% | 2.29% | 6.77% | 3.02% | 14.2% | 19.5% | 67.3% | 3.19% | 8.24% | 0.19% | 1.41% | 2.28% | 7.85% | 3.25% | 6.65% | 1.55% | 5.93% | 1.71%
8 | CC1=C(C(=O)Nc2ccc3[nH]ncc3c2)C(c2ccc(Cl)c(Cl)c2)CC(=O)N1 (stereo not given) | 3.64% | 7.32% | 43.1% | 0.41% | 1.24% | -1.01% | -0.1% | 0.22% | 14.1% | 1.51% | -2.08% | 0.23% | -0.03% | 0.6% | 5.07% | 0.17% | 0.61% | 0.89% | 4.46% | 1.41%
9 | O=C(Nc1n[nH]c2nc(-c3ccco3)c(Br)cc12)C1CC1 | 2% | 1.31% | 2.05% | 0.29% | 0.28% | 1.29% | -0.77% | 3.62% | 2.72% | 0.45% | 3.32% | 0.86% | 2.37% | 1.29% | 0.79% | 0.69% | 1.19% | 2.8% | 5.78% | 3%
10 | COc1ccc(-c2ccncc2)cc1C(N)=O | 1.13% | 2.54% | 3.05% | 1.07% | 1.9% | -0.74% | 0.96% | 3.72% | 6.14% | 2.34% | 1.71% | 0.36% | 1.27% | 2.73% | 4.84% | 0.88% | 2.35% | 5.51% | 15.2% | 4.91%
11 | COc1cc2c(cc1Nc1nc(N3CCc4ccccc43)c3cc[nH]c3n1)N(C(=O)CN(C)C)CC2 | 1.89% | 1.41% | 0.85% | 0.7% | 1.9% | 1.5% | 0.59% | 3.35% | -0.3% | 1.53% | 5.19% | 1.44% | 3.35% | 1.03% | -0.74% | 1.14% | 1.29% | 1.69% | 3.76% | 1.71%
12 | CCCN1CCC(Oc2cc(Nc3nc(Nc4cccc(F)c4C(N)=O)c4cc[nH]c4n3)c(OC)cc2Cl)CC1 | 1.74% | 9.14% | 9.18% | 0.7% | 11.2% | 0.29% | 1.21% | 2.42% | 1.59% | 2.93% | 14.8% | 1.04% | 1.06% | 1.35% | 7.05% | 1.2% | 4.52% | 0.11% | 7.94% | -0.33%
